# CendR NRP1 mod = modulators of CendR peptide binding to NRP-1, primary screen, biochemical, fluorescence polarization, uHTS; Neuropilin-1 (Homo sapiens), O14786; FAM-RPARPAR peptide binding to NRP-1; inhibition, % at 25 µM; 0.85% of 360,000 active; AID 602438, 2012;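 active = inhibition or corrected inhibition above about 18%, plus a signal ratio from 0.5 to 1.5, limit read from the data, passing the limit was not always enough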
# PKA-R2B activ = activators of PKA-R2B holoenzyme, primary screen, biochemical, fluorescence polarization, Cy5-IP20, human; activation, % at 11.4 µM; cAMP-dependent protein kinase catalytic subunit beta (Homo sapiens) + cAMP-dependent …; 0.079% of 340,000 active; PKA-R2B holoenzyme dissociation; R2B truncated from residue 108, S112A mutant; 0% DMSO only, 100% 113 µM cGMP;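 active = activation above a cutoff set at the mean over all compounds plus 3 SD, cut at about 18% in these data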;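 also: higher means more holoenzyme dissociation and a rise in polarization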
# Target sequence (P31323 whole entry, looked up, other chains not shown, the tested form may be a part): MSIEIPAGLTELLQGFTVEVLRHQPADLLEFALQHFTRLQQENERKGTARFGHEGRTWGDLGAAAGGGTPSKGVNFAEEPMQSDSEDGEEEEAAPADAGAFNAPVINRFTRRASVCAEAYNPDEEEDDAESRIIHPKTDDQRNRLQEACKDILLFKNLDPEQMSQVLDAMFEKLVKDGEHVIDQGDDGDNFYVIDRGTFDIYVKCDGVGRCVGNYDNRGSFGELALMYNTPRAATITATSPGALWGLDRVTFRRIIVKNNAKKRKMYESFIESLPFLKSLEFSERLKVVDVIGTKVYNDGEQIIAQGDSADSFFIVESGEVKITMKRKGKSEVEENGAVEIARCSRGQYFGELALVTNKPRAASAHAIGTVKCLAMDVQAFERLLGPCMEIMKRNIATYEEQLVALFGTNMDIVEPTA
# PKA-R1A activ = activators of PKA-R1A holoenzyme, primary screen, biochemical, fluorescence polarization, Cy5-IP20, bovine R1A, mouse PKAc; PKA-R1A dissociation; scaled: DMSO 0%, 113 µM cGMP 100%; 0.083% of 340,000 active; cAMP-dependent protein kinase type I-alpha regulatory subunit (Bos taurus) + …; activation, % at 11.4 µM;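 active = percent activation above the mean of all tested compounds plus 3 SD, cut at about 19% in these data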;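 also: higher means more PKAc released from R1A so a rise in polarization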
# VLA-4 inh = inhibition in human VLA-4 binding assay, primary screen, VLA-4 allosteric modulator project, MLPCN library, flow cytometry, VLA-4 expressing cells. Integrin alpha-4 (Homo sapiens), P13612. ligand binding flow cytometry. inhibition, % (about 7 µM as worked out from the volumes in the protocol). 0.2% of 330,000 active. AID 2557, 2010
# ATG4B inh = ATG4B protease inhibitors, primary screen, biochemical, fluorescence, uHTS; inhibition, % at 8.33 µM; Cysteine protease ATG4B (Homo sapiens), Q9Y4P1; ATG4B cleavage of LC3-PLA2, NBD-HPC fluorescence, 1 h; AID 504462, 2011; 0.51% of 340,000 active; in the data active = inhibition above about 40%
# ATG4B confirm = ATG4B protease inhibitors, retest, confirmation, biochemical, fluorescence, single concentration; shares compounds with ATG4B inh; ATG4B protease fluorescent substrate cleavage assay; inhibition, % at 8.33 µM; 92% of 320 active; AID 504757, 2011; in the data active = inhibition above about 39%
# PLA2 ctr = PLA2 enzyme inhibition, counter-screen for ATG4B inhibitor project, biochemical, single concentration, uHTS hits; inhibition, % at 8.33 µM; 66% of 1,600 active; purified PLA2, NBD-C6-HPC fluorescence, 45 min; shares compounds with ATG4B inh
# Target sequence (P04054 whole entry, looked up): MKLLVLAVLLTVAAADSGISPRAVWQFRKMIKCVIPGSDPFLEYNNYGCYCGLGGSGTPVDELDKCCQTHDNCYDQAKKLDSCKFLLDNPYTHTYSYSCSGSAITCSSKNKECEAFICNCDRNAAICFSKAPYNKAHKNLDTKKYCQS
# Hits are given with their value; – = inactive; · = not tested or not shown. Most compounds without a hit are left out; they make up all but 1.6% or so of the library. Rule as the data show it, unless noted: active = inhibition above about 50%; inactive = the rest.
SMILES,CendR NRP1 mod,PKA-R2B activ,PKA-R1A activ,VLA-4 inh,ATG4B inh,PLA2 ctr,others
CC(C)c1ccc(Nc2nc(NCc3ccco3)nc(N3CCOCC3)n2)cc1,–,–,–,–,41,57,
CC/C(=N\NC(=O)c1nnn(-c2nonc2N)c1-c1cccs1)c1ccccc1,–,–,–,–,–,·,
Nc1c(N)c2ccccc2oc1=O,–,–,–,–,–,·,
S=c1[nH]nc(CSCc2ccccc2Cl)n1C1CCCCC1,–,–,–,·,55,63,
O=C(COC(=O)c1ccc(Br)cc1)NCCC1=CCCCC1,–,–,–,–,–,·,
CCCCCCC1CC(CSC(=N)N)OC1=O (stereo not drawn),–,–,–,–,–,·,
O=C1c2ccccc2C(=O)N1c1nc(-c2cccs2)cs1,–,–,–,–,59,64,
CNS(=O)(=O)c1cc(-c2nnc(Nc3ccc(CC(N)=O)cc3)c3ccccc23)ccc1C,–,–,–,–,91,91,
O=C(OCC#CCSc1nnc(-c2cccc3ccccc23)o1)c1ccc2ccccc2c1,–,–,–,–,–,·,
CCOC(=O)C1=C(CSc2nccn2C)NC(=O)NC1c1ccc2c(c1)OCO2 (stereo not drawn),–,–,–,–,–,·,
CCc1ccccc1NC(=S)NC1CC2CCCC(C1)N2Cc1cccs1 (stereo not drawn),–,–,–,–,48,–,
O=C(c1ccc(Cl)cc1)c1cccc(O)c1,–,–,–,·,–,·,
CC1CC(C)CN(C(=O)C2CCN(S(=O)(=O)c3ccc4c(c3)CC(C)N4C(=O)C3CC3)CC2)C1 (stereo not drawn),–,–,–,–,43,–,ATG4B confirm=60
Cc1cccc(C)c1OCC(=O)Nc1cccc(NC(=O)c2ccco2)c1,–,–,–,–,48,–,ATG4B confirm=57
CC(C)(O)CCC(C)(C)O,–,–,–,–,–,·,
Cc1ccc(C(=O)O/N=C2\CCCc3ccccc32)cc1,–,–,–,–,43,–,ATG4B confirm=58
CC(=O)c1ccc(N2CCN(C(=O)c3ccc(Cl)c(NC4=NC5CS(=O)(=O)CC5S4)c3)CC2)cc1 (stereo not drawn),–,–,–,–,–,·,
CC(=O)c1cccc(NC(=O)NC2CCCc3ccccc32)c1 (stereo not drawn),–,–,–,–,52.6,66.9,
CCOc1ccc(-n2nnnc2SCC(=O)c2ccccc2)cc1,–,–,–,–,41,51,
O=C(Nc1ccccc1)/C(=C/c1ccccc1)c1ccccc1,–,–,–,–,–,·,
COc1cc2c(cc1OC)/C(=C/C(=O)OCc1ccccc1)OC2,–,·,·,·,·,·,
COc1cccc(OC)c1C(=O)OCC(=O)NCCNC(=O)COC(=O)c1c(OC)cccc1OC,–,–,–,·,·,·,
COC(=O)C[C@H]1C=C[C@@H](NS(=O)(=O)c2ccccc2)[C@@H](CO)O1,–,·,·,·,·,·,
Cc1sc(NC(=O)C2C3CCC(O3)C2C(=O)O)nc1-c1ccc(CC(C)C)cc1 (stereo not drawn),–,–,–,–,56,69,
CCN(CC)c1nc(N)c2c(N)n(-c3ccccc3C)c(=S)c(C#N)c2c1C#N,–,–,–,–,54,70,
SMILES,CendR NRP1 mod,PKA-R2B activ,PKA-R1A activ,VLA-4 inh,ATG4B inh,PLA2 ctr,others
CC(C)c1ccc2c(c1)C(c1ccc(N3CCOCC3)cc1)=NNC(c1cccs1)=N2,–,–,–,–,70,72,
CN1CCN(c2nc(-c3cccs3)cs2)CC1,–,–,–,–,–,·,
NC(=O)C1Cc2ccccc2CN1C(=O)c1nn(Cc2ccccc2)c(=O)c2ccccc12 (stereo not drawn),–,–,–,–,41,61,
O=C1COc2ccccc2C(c2nc3ccccc3[nH]2)N1C1CC1 (stereo not drawn),–,·,·,·,·,·,
Cc1ccc(-c2nnc(Nc3ccc(CC(N)=O)cc3)c3ccccc23)cc1S(=O)(=O)NCC1CCCO1 (stereo not drawn),–,–,–,–,90,89,
O=C(Nc1nnc(SCc2ccccc2Cl)s1)C1COc2ccccc2O1 (stereo not drawn),–,–,–,–,–,·,
O=C(N/N=C/c1coc2ccccc2c1=O)c1cn(-c2ccccc2)nc1-c1ccccc1,–,–,–,–,92.0,94.3,
Cn1c(SCC(=O)Nc2ccccc2Cl)nnc1C1CC1,–,–,–,–,–,·,
Cc1ccccc1CSc1nnc(NC(=O)C2COc3ccccc3O2)s1 (stereo not drawn),–,–,–,–,49,61,
COc1cc(/C=C(\C#N)C(=O)NCCc2ccccc2)cc(OC)c1O,–,–,–,–,–,·,
NC(=O)C1Cc2ccccc2CN1C(=O)c1cc(C2CC2)nn1-c1ccccc1 (stereo not drawn),–,–,–,–,92,92,
CCN(CC(=O)Nc1cc(Cl)ccc1C)C(=O)CSCc1c(C)noc1C,–,–,–,–,–,·,
COCc1[nH]nc2c1C(c1ccc(OC)cc1)C(C#N)=C(N)O2 (stereo not drawn),–,–,–,–,–,·,
CCCc1nnc(NC(=O)c2cc3ccccc3o2)s1,–,–,–,–,–,·,
Cc1ccccc1-c1nsc(SCC(=O)NCc2ccc3c(c2)OCO3)n1,–,–,–,–,41,–,
CCc1ccc(C(CNC(=O)c2ccc3c(=O)n(-c4ccccc4F)c(=S)[nH]c3c2)N(C)C)cc1 (stereo not drawn),–,–,–,–,70,83,
COCCn1nnnc1C(c1ccc(OC)cc1OC)N1CCN(c2ccccc2)CC1 (stereo not drawn),–,–,–,–,–,·,
O=C1N[C@H]2CC=C[C@H]2Nc2ccccc21,–,–,–,·,–,·,
O=[N+]([O-])c1ccc(Cl)c(C2Nc3cccc4cccc(c34)N2)c1,–,–,–,–,54,71,
Cc1ccc(C2=Nc3ccc(Br)cc3C(c3ccncc3)=NN2)cc1,–,–,–,–,44,–,
CC(=O)Nc1cccc(NC(=S)Nc2cccc(Cl)c2Cl)c1,–,–,–,–,–,·,
Cc1ccccc1-c1csc(C(O)c2cccnc2)n1 (stereo not drawn),–,·,·,·,·,·,
Cc1ccc(C(=O)Oc2cccc(NC(=O)c3ccccc3)c2)cc1C,–,–,–,–,49,59,
